Data on 40 compounds can be found in PubChem BioAssay.

Unmarked numbers belong to inactive results. The rule behind the calls is not given here.

This test concerns Aerobactin synthetase IucA (Klebsiella pneumoniae hvKP1). The test is described as follows: IucA enzyme inhibition, primary screen, biochemical, Spectrum library (AID 1346200).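 Note: 100% = wells without compound and 0% = wells lacking enzyme.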 To be noted: malachite green pyrophosphate, A620, at 8 µM, active compounds read low.
`CC[C@@H](CO)NCCN[C@@H](CC)CO`: the activity remaining was 102%.

For the compound `CC(=O)O[C@@H]1CC2C(C)(CC[C@H](O)C2(C)C)C2CC[C@]3(C)C(=CC(=O)O[C@H]3c3ccoc3)C21C` (stereo not given in full), the activity remaining is 95.5%.

For the compound `C[C@H]1OC(n2cc(F)c(=O)[nH]c2=O)C(O)[C@@H]1O` (stereo not given in full), the activity remaining is 121%.

Regarding `CN(C(=O)C(Cl)Cl)c1ccc(OC(=O)c2ccco2)cc1`, the activity remaining is 96.4%.

Turning to `O=C(O)c1cccnc1`, the activity remaining is 120%.

Take `CC(C1OC(C)(C)C(O)C1O)[C@@H]1CC[C@]2(C)C3=CCC4C(C)(C)C(=O)CC[C@]4(C)C3CC[C@@]12C` (stereo not given in full): the activity remaining was 111%.

On to `COC(=O)C(O)c1ccccc1` (stereo not given), for which the activity remaining was 108%.

Take `CCCCCCOc1ccccc1C(N)=O`: the activity remaining is 96.8%.

On to `N.N.O=C(O)C1(C(=O)O)CCC1.[Pt]`, for which the activity remaining was 94.6%.

On to `COc1ccc2c(C)cc(=O)oc2c1`, for which the activity remaining was 92.2%.

In the case of `COc1ccc(-c2cc(=O)c3c(OC(C)=O)cc(OC(C)=O)cc3o2)cc1`, the activity remaining was 108%.

As for `CC(N)C12CC3CC(CC(C3)C1)C2` (stereo not given), the activity remaining was 115%.

For `COC(=O)c1c(C)cc(OC)cc1O`, the activity remaining was 98.9%.

For `CCOC(=O)n1ccn(C)c1=S`, the activity remaining is 127%.

In the case of `COc1ccc(-c2oc3c(CC=C(C)C)c(O[C@@H]4O[C@H](CO)[C@@H](O)[C@H](O)[C@H]4O)cc(O)c3c(=O)c2O[C@@H]2O[C@@H](C)[C@H](O)[C@@H](O)[C@H]2O)cc1`, the activity remaining is 121%.

Take `C=CC(C1=CC(=O)C(OC)=CC1=O)c1ccc(O)cc1` (stereo not given): the activity remaining was 120%.

Turning to `C=C[C@@](C)(O)CCC1C(=C)C[C@H](O)C2C(C)(C)CCCC12C` (stereo not given in full), the activity remaining is 123%.

As to `O=C(O)CCCN1C(=O)c2cccc3cccc(c23)C1=O`, the activity remaining was 110%.

In the case of `CC1(C)C(=O)[C@@H]2C[C@@]3(O)C4=CC(=O)O[C@@H](c5ccoc5)[C@]4(C)CCC3C(C)(C2=O)[C@H]1CC(=O)O` (stereo not given in full), the activity remaining was 98.2%.

As to `O[C@H]1[C@H](O)[C@@H](O)C2OC[C@H]1O2`, the activity remaining was 119%.

With `CCOC(=O)CCC(=O)O[C@H]1[C@H](O[C@@H]2[C@@H](C)[C@H](O[C@H]3C[C@@](C)(OC)[C@@H](O)[C@H](C)O3)[C@@H](C)C(=O)O[C@H](CC)[C@@](C)(O)[C@H](O)[C@@H](C)C(=O)[C@H](C)C[C@@]2(C)O)O[C@H](C)C[C@@H]1N(C)C`, the activity remaining is 113%.

Take `CCc1ccc2c(O)c3c(cc2c1C(=O)OC)C(=O)c1c(O)ccc(O)c1C3=O`: the activity remaining was 115%.

With `CCCOc1ccc2nc(NC(=O)OC)[nH]c2c1`, the activity remaining was 98.2%.

For the compound `CC(=O)OCC(=O)[C@@]1(O)[C@H](OC(C)=O)CC2C3CCC4=CC(=O)C=C[C@]4(C)[C@@]3(F)[C@@H](O)C[C@@]21C` (stereo not given in full), the activity remaining was 120%.

Regarding `N=c1ccn2c(n1)O[C@@H]1[C@@H](O)[C@H](CO)O[C@@H]12`, the activity remaining was 97.5%.

For the compound `CC1(C)O[C@@H]2CC3C4C[C@H](F)C5=CC(=O)C=C[C@]5(C)[C@@]4(F)[C@@H](O)C[C@]3(C)[C@]2(C(=O)CO)O1` (stereo not given in full), the activity remaining is 99.1%.

In the case of `COc1ccc(CC(=O)c2ccc(O)cc2O)cc1`, the activity remaining is 111%.

In the case of `CC1CCCC(C)N1NC(=O)c1ccc(Cl)c(S(N)(=O)=O)c1` (stereo not given), the activity remaining is 121%.

As for `CCCCN1CCCCC1C(=O)Nc1c(C)cccc1C` (stereo not given), the activity remaining is 103%.

For `CC(C)C[C@@H](NC(=O)OCC1c2ccccc2-c2ccccc21)C(=O)O`, the activity remaining was 119%.

In the case of `O=C(/C=C/c1ccccc1)c1ccc(O[C@@H]2O[C@H](CO)[C@@H](O)[C@H](O)[C@H]2O)cc1O`, the activity remaining was 116%.

With `CO/N=C(/C(=O)N[C@@H]1C(=O)N2C(C(=O)O)=C(CSc3nc(=O)c(O)nn3C)CS[C@H]12)c1csc(N)n1`, the activity remaining was 110%.

For `CS(=O)(=O)c1ccc([C@@H](O)[C@@H](CO)NC(=O)C(Cl)Cl)cc1`, the activity remaining was 124%.

In the case of `O=C(O)C1=C[C@@H](O)[C@@H](O)[C@H](O)C1`, the activity remaining is 86.3%.

Take `CCOc1ccc(C(=O)c2ccc(OC)c(O)c2O)cc1`: the activity remaining was 109%.

As for `O=C(O)CCC(=O)OC[C@@H](NC(=O)C(Cl)Cl)[C@H](O)c1ccc([N+](=O)[O-])cc1`, the activity remaining was 110%.

On to `CC(C)c1nc(N(C)S(C)(=O)=O)nc(-c2ccc(F)cc2)c1/C=C/[C@@H](O)C[C@@H](O)CC(=O)O`, for which the activity remaining was 124%.

`CC1(C)CC[C@]2(C)CC[C@]3(C)C(=CCC4[C@@]5(C)CC[C@H](O)C(C)(C)C5CC[C@]43C)C2C1` (stereo not given in full): the activity remaining is 121%.

For `CC(=O)OCC(=O)[C@@]1(O)CCC2C3CCC4=CC(=O)C=CC4(C)C3[C@@H](O)C[C@@]21C` (stereo not given in full), the activity remaining is 81.1%.

For the compound `COC(=O)[C@@]1(C)CCC[C@]2(C)c3ccc(O)c(C(C)C)c3CCC12` (stereo not given in full), the activity remaining was 121%.
